Data on three molecules can be found in PubChem BioAssay.

Where “and” joins values, the source holds several entries; their conditions need not be identical. Equal values may be shown once. Calls of active or inactive are those of the source. Unless noted, how the calls were made is not given here.

Experiment [1] is described as follows: P. berghei load reduction in hepatocytes – cell-based, HepG2, luciferase luminescence, HepG2 viability, primary screen (AID 624349; in the data active means parasite load remaining mostly below about 12%, no sharp cut-off; inactive means mostly above about 10%;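 further: 100% = mean of DMSO negative control wells on the same plate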). Conditions: P. berghei liver stage in HepG2, luciferase luminescence, concentration not given here; parasite load remaining: stronger effect = lower value; viability: measured here: HepG2 viability without parasites.
Experiment [2] can be described thus: signal quenchers or enhancers, Cy5 substrate/SSB – biochemical, NIH Clinical Collection, E. coli SSB, artefact control for HCV NS3 helicase inhibitor project (AID 743268). Conditions: Cy5-oligo bound E. coli SSB, fluorescence interference.
Experiment [3] concerns Hepatitis C virus NS3 helicase. Description: blockers of NS3h binding to DNA – biochemical, fluorescence polarization, NIH Clinical Collection, primary screen (AID 743270). Conditions: NS3 helicase binding to Cy5-dT15 DNA, stronger effect = higher value, concentration not given here.
For experiment [4], the target named is Single-stranded DNA-binding protein (Escherichia coli (strain K12)) (UniProt P0AGE0). Description: SSB-ssDNA binding inhibitors – biochemical, fluorescence polarization, NIH Clinical Collection, counter-screen for HCV NS3 helicase inhibitor project (AID 743271; in the data active means inhibition above about 28%). The conditions noted are these: E. coli SSB-DNA binding, stronger effect = higher value, concentration not given here.

Experiment [5] in a line: compounds distorting NS3 helicase fluorescence signal – biochemical, NIH Clinical Collection, artefact control for HCV NS3 helicase inhibitor project (AID 743272).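 Further: HCV NS3 helicase with a Cy5 labelled single stranded DNA probe.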 The conditions noted are these: fluorescence interference counterscreen, HCV NS3 helicase assay; stronger effect = lower value.
Experiment [6] is described as follows: Wnt pathway potentiators raising nuclear beta-catenin – imaging, WNT3A-conditioned medium, mouse C2C12, NPC library, primary screen (AID 1117326; in the data active means nuclear beta-catenin stimulation mostly above about 4.2%, no sharp cut-off; inactive means mostly below about 10%). The conditions noted are these: stronger effect = higher value.
Experiment [7] in a line: stimulators of insulin release from INS-1E, primary screen, cell-based, 5 mM glucose, NPC library (AID 1117329;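 active means compound raises insulin release from rat beta cells at 5 mM glucose, no numeric limit stated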). Conditions: rat INS-1E insulin secretion, at 10 µM, stronger effect = higher value.
Experiment [8] can be described thus: growth inhibition of GSK3B-pretreated HCT116 cells – cell-based, CellTiter-Glo, 0.2 to 20 µM (AID 1117336;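 active means compounds lowering colon cancer cell viability after pretreatment blocking the GSK3B kinase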). The conditions noted are these: HCT116 viability after GSK3B inhibitor, at 20 µM, stronger effect = higher value.
A short description of experiment [9]: inhibition of endothelial tube formation, primary screen, imaging, VEGF stimulated, CD31 staining, tube area, NPC library (AID 1117340;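 active means compound that reduces growth-factor-driven endothelial tube area in a mixed cell culture, no cutoff stated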). The conditions noted are these: VEGF-stimulated ADSC/ECFC co-culture, at 10 µM, stronger effect = higher value.
Experiment [10] is described as follows: GLP1 release stimulators, primary, NCI-H716, NPC library (AID 1117341;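 active means compound raises GLP1 secretion from the human gut endocrine cells, with no numeric limit stated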). The conditions noted are these: NCI-H716 cells, at 10 µM, stronger effect = higher value.
A short description of experiment [11]: HCT116 colon cancer cell growth inhibition, primary screen, CellTiter-Glo luminescence, NPC library (AID 1117342;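 active means compounds that lower survival of HCT116 colon cancer cells in the luminescence readout, no numeric limit stated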). The conditions noted are these: at 20 µM (top of the series).
Experiment [12] can be described thus: reduced SW480 viability measured with CellTiter-Glo, NPC library, primary (AID 1117343;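 active means compounds that lower viability of the colon cancer cells in the luminescence readout, with no numeric limit stated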). The conditions noted are these: CellTiter-Glo luminescence; at 20 µM (top of the series).
Experiment [13] can be described thus: NPC library primary testing for decreased DLD-1 cell viability via CellTiter-Glo (AID 1117346;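 active means compounds that lower survival of DLD-1 colon cancer cells in the luminescence readout, no cutoff given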). The conditions noted are these: DLD-1 viability, CellTiter-Glo luminescence; at 20 µM (top of the series).
In experiment [14] the target is 6-phosphogluconate dehydrogenase, decarboxylating (Homo sapiens) (UniProt P52209). In words: inhibition of human phosphogluconate dehydrogenase – biochemical, recombinant enzyme, NADPH absorbance, primary screen (AID 1159550;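 active means at least 20% inhibition of 6-phosphogluconate dehydrogenase activity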). The conditions noted are these: recombinant 6PGD, NADPH absorbance 341 nm; at 10 µM; stronger effect = higher value.
A short description of experiment [15]: viability loss with induced miR-34 in A549 – imaging, A549 dox-inducible miR-34, nuclei and caspase counts, primary screen (AID 1347080;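 active means compounds whose cell count with miR-34 switched on is under 0.7 times the count with it off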). Conditions: A549 miR-34 inducible, Hoechst nuclei count, 48 h.
Experiment [16] addresses NAD(+) hydrolase SARM1 (Homo sapiens) (UniProt Q6SZW1). Description: blocking NAD cleavage by SARM1 SAM-TIR – cell lysate, NAD-Glo luminescence (AID 1508614;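 active means compound whose remaining NAD level is above about 45 nM, limit read from the data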). Conditions: SAM-TIR HEK293T lysate NADase, at 1 µM, stronger effect = higher value.
Experiment [17] has as its target Mitogen-activated protein kinase 7 (Homo sapiens) (UniProt Q13164). Description: Gal4-ERK5 driven luciferase induction – cell-based, HTS, primary screen (AID 1508626;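 active means luciferase signal above three times the same-plate solvent-only control wells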;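 further: luciferase driven by Gal4-ERK5 fusion binding five Gal4 sites before minimal TATA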). The conditions noted are these: HeLa Gal4-ERK5 transactivation, 18 h, at 5 µM, stronger effect = higher value.
Experiment [18] relates to F380Y. Description: BK channel mutant inhibitors and activators – cell-based, U2OS BacMam, thallium flux, beta subunits, selectivity assay, profiling panel (AID 1259406;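 active means thallium flux through the channel raised or lowered by more than 3 SD from vehicle-only wells, actives on both sides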;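 further: initial slope of Thallos dye fluorescence rise after thallium is added; log ratio against the mean of 0.3% DMSO vehicle wells on the same plate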). The conditions noted are these: U2OS BacMam BK variants, at 30 µM.
The nature of experiment [19]: MELAS cybrid and Rieske KO viability enhancers – cell-based, MELAS cybrids, Rieske KO mouse fibroblasts, CellTiter-Glo, primary screen (AID 1508586;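 active means mean z-score across replicates of 1.96 or higher in either the MELAS or the Rieske mutant cell line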;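 further: z relative to plate mean and SD of compound and empty wells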). Conditions: low glucose.
[20] abbreviates: stronger effect = lower value, cell number ratio, induced over uninduced.
The mark [21] stands for this setting: measured here: relative caspase fold change +Dox/-Dox.
[22] abbreviates: measured here: total cells with miR-34 induction, stronger effect = lower value.
[23] abbreviates: measured here: total cells without miR-34 induction.

Mitogen-activated protein kinase 7 (Homo sapiens), sequence (Q13164 whole entry, looked up, the tested form may be a part): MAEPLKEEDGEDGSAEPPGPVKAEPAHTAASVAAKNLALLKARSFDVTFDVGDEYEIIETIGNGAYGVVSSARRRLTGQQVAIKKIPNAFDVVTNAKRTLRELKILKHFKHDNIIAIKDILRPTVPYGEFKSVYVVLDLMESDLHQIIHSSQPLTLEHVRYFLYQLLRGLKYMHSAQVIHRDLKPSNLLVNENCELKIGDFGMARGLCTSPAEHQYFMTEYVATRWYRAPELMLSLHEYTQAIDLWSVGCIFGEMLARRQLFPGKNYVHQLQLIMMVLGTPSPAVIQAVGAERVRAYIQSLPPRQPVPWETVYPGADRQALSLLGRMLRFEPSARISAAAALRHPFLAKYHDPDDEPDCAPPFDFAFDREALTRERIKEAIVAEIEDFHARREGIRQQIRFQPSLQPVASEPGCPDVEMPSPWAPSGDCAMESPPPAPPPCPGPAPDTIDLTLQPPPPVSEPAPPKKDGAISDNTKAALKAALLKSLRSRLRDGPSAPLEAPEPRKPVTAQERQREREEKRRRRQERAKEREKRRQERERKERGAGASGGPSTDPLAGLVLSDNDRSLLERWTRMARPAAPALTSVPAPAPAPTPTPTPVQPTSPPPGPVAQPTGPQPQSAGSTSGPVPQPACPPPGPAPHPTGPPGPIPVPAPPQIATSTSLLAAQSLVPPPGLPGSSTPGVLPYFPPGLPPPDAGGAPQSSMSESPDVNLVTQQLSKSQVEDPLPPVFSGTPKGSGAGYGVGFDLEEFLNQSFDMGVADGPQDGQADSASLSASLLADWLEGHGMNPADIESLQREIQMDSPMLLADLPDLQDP
6-phosphogluconate dehydrogenase, decarboxylating (Homo sapiens), sequence (P52209 whole entry, looked up): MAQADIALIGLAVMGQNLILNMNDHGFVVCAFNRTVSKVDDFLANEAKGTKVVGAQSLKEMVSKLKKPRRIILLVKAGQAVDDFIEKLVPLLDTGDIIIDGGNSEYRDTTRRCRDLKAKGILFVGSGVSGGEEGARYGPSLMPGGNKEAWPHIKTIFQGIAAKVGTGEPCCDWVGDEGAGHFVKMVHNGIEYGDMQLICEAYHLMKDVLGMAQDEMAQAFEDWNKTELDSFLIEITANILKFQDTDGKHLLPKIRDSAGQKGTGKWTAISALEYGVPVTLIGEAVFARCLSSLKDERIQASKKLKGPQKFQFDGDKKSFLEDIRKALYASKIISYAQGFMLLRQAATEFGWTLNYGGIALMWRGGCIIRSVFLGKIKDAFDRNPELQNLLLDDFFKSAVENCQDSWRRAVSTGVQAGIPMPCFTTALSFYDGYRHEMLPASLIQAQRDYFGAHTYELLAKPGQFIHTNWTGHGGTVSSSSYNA
NAD(+) hydrolase SARM1 (Homo sapiens), sequence (Q6SZW1 whole entry, looked up, the tested form may be a part): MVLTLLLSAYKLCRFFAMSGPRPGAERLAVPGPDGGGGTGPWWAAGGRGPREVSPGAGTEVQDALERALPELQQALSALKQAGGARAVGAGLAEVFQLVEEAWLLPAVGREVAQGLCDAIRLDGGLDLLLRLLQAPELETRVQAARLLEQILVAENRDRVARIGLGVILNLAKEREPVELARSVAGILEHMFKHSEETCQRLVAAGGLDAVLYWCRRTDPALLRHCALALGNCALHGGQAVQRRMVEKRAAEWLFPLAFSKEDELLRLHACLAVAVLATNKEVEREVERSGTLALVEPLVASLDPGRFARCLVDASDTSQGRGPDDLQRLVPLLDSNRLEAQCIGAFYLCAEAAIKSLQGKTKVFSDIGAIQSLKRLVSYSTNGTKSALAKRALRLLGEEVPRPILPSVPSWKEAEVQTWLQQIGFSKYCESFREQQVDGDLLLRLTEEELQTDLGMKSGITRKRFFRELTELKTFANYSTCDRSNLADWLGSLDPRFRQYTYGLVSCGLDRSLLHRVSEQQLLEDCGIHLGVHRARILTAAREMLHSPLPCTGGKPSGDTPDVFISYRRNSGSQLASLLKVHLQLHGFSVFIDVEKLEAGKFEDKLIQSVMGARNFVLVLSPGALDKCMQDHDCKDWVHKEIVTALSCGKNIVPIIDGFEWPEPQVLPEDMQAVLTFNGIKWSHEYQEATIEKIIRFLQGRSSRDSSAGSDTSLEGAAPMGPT

For the molecule `CC1=C(C(=O)O)N2C(=O)[C@@H](NC(=O)[C@H](N)c3ccccc3)[C@H]2SC1`, the parasite load remaining in experiment [1] was 125% (inactive) and 69.1% (inactive) and 137% (inactive). Moreover, the viability in experiment [1] was 119% and 79.9% and 115%. Moreover, the fluorescence ratio was 1.01 (inactive) in experiment [2] and 0.97 (inactive) in experiment [5]. Moreover, the inhibition in [3] is 8.32% (inactive); in [4], 8.37% (inactive); in experiment [14], 8.67% (inactive). The nuclear beta-catenin stimulation in experiment [6] (at 10 µM) is 3.8% (inactive); in [6] (stimulation, at 2 µM), 0.2%. Further, the insulin secretion stimulation in experiment [7] is -0.9% (inactive). In [8], the viability decrease was 7.2% (inactive). For the same molecule, the tube area decrease in experiment [9] is -2.6% (inactive). The GLP1 secretion stimulation in [10] was 22.8% (active). Besides, in experiment [11], the inhibition of viability is 24.3% (inactive). Moreover, the viability decrease (inhibition) was 44.6% (inactive) in experiment [12] and 11.8% (inactive) in [13]. In addition, the fold change was 0.846 (inactive) in [15] (setting [20]) and 1.36 in experiment [15] (setting [21]). Further, the cell count in [15] (setting [22]) stood at 9200; in [15] (setting [23]) it was 10900. The remaining NAD in [16] is 10 nM (inactive). Besides, the luciferase signal in [17] is 40 AU (inactive). For the same molecule, the log fold change Tl+ flux in experiment [18] was -0.036 (inactive).
As to `C[C@]12CCC(=O)C=C1CC[C@@H]1[C@@H]2C(=O)C[C@@]2(C)[C@H]1CC[C@]2(O)C(=O)CO`, the parasite load remaining in [1] was 29.2% (inactive) and 101% (inactive) and 66.2% (inactive). Further, in experiment [1], the viability is 48% and 86.7% and 71%. Also, the fluorescence ratio in experiment [2] and in [5] was 0.97 (inactive) each time. The inhibition in [3] was -1.97% (inactive); in experiment [4], 2.76% (inactive); in [14] it was 4.09% (inactive). Moreover, the nuclear beta-catenin stimulation is -0.9% (inactive) in [6] (at 10 µM) and 1.3% in [6] (stimulation, at 2 µM). The insulin secretion stimulation in experiment [7] was -3.1% (inactive). In addition, the viability decrease in experiment [8] is -9.9% (inactive). Besides, the tube area decrease in [9] is 4.3% (inactive). Moreover, the GLP1 secretion stimulation in experiment [10] was -2.4% (inactive). For the same molecule, in experiment [11], the inhibition of viability was 4.4% (inactive). The viability decrease (inhibition) in experiment [12] is 6.5% (inactive); in [13] it was -2.6% (inactive). Besides, the fold change in [15] (setting [20]) is 0.98 (inactive) and 0.917 (inactive); in experiment [15] (setting [21]), 2.11 and 1.06. The cell count was 8700 and 9320 in [15] (setting [22]); 8880 and 10200 in experiment [15] (setting [23]). Further, the z-score in experiment [19] (MELAS cybrid survival, CellTiter-Glo 48 h, stronger effect = higher value) is 1.14 (inactive); in [19] (Rieske KO mouse fibroblast survival, CellTiter-Glo 72 h), -0.104. The remaining NAD in experiment [16] is 10 nM (inactive). Also, the luciferase signal in [17] was 36 AU (inactive). Further, in experiment [18], the log fold change Tl+ flux is 0.0198 (inactive).
In the case of `O[C@@H](c1cc(C(F)(F)F)nc2c(C(F)(F)F)cccc12)[C@H]1CCCCN1`, the parasite load remaining in [1] was -2.37% (inactive). For the same molecule, in [1], the viability was found to be 0.505%. For the same molecule, the fluorescence ratio in experiment [2] was 1.04 (inactive); in [5] it was 0.96 (inactive). In addition, the inhibition was -7.73% (inactive) in experiment [3], -2% (inactive) in experiment [4] and 5.27% (inactive) in experiment [14]. In addition, the nuclear beta-catenin stimulation was 45% (active) in [6] (at 10 µM) and 3.3% in [6] (stimulation, at 2 µM). In [7], the insulin secretion stimulation was 6.3% (inactive). Besides, the viability decrease in experiment [8] is 99.1% (active). Moreover, in [9], the tube area decrease is 108% (active). For the same molecule, the GLP1 secretion stimulation in experiment [10] was -1.8% (inactive). The inhibition of viability in experiment [11] was 99% (active). For the same molecule, the viability decrease (inhibition) in experiment [12] is 102% (active); in experiment [13] it was 101% (active). The fold change in experiment [15] (setting [20]) was 1.59 (inactive); in experiment [15] (setting [21]), 0.276. Further, the values for the cell count in experiment [15] (setting [22]) and in experiment [15] (setting [23]) were 950 and 597, respectively. Also, in experiment [16], the remaining NAD was 10 nM (inactive). Also, the luciferase signal in experiment [17] is 64 AU (inactive). For the same molecule, the log fold change Tl+ flux in experiment [18] is 0.333 (active).
